Records with an inconclusive call do not appear. Active and inactive are the calls of the source. Calls come from the whole dose curve; as a rule, active = well fitted curve in the direction sought with a large enough effect; inconclusive = small, poorly fitted or top-dose-only effect, or another doubt; inactive = no such curve, though single readings can be large; an effect the other way counts as inactive or inconclusive.
Experiments:
[1] = qHTS of pediatric cancer cell lines to identify multiple opportunities for drug repurposing: Primary screen for NB-EBc1 cells (AID 1347095)
Outline: (§1)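 500-1,000 cells/well; 5 h pre-incubation 37 °C/5% CO2; compound pinned; 48 h; CellTiter-Glo, 15 min RT; luminescence. MIPE 11-pt from 0.78 nM, NPC 8-pt from 0.59 nM final. Bortezomib 2.3 µM final as positive control.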

[2] = qHTS of pediatric cancer cell lines to identify multiple opportunities for drug repurposing: Primary screen for U-2 OS cells (AID 1347096); note: nearly all actives have a fitted effect of over 50% in size
Outline: (§2)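 Viability after 48 h compound treatment at 37C, 500-1,000 cells/well, read as ATP luminescence with CellTiter-Glo. Primary screens used 11-point (MIPE, 0.78 nM-46 µM) or 8-point (NPC, 0.59 nM-46 µM) final concentrations; follow-up screens used 11-point dilutions.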

[3] = qHTS of pediatric cancer cell lines to identify multiple opportunities for drug repurposing: Primary screen for Saos-2 cells (AID 1347097); note: nearly all actives have a fitted effect of over 40% in size
Outline: as §1

[4] = qHTS of pediatric cancer cell lines to identify multiple opportunities for drug repurposing: Primary screen for LAN-5 cells (AID 1347100)
Outline: as §2

[5] = qHTS of pediatric cancer cell lines to identify multiple opportunities for drug repurposing: Primary screen for BT-12 cells (AID 1347101); note: nearly all actives have a fitted effect of over 25% in size
Outline: (§3)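 Cells (500-1,000/well) rested 5 h, then received compounds for 48 h; metabolically active cells were measured by CellTiter-Glo luminescence. Final concentrations spanned up to 46 µM (MIPE, 11-point) or 0.59 nM-46 µM (NPC, 8-point) in primary screens, 11-point in follow-ups.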

[6] = qHTS of pediatric cancer cell lines to identify multiple opportunities for drug repurposing: Primary screen for Rh18 cells (AID 1347102); note: nearly all actives have a fitted effect of over 65% in size
Outline: as §2

[7] = qHTS of pediatric cancer cell lines to identify multiple opportunities for drug repurposing: Primary screen for OHS-50 cells (AID 1347103); note: nearly all actives have a fitted effect of over 40% in size; note: potency is the fitted concentration of half-maximal effect
Outline: as §3

[8] = qHTS of pediatric cancer cell lines to identify multiple opportunities for drug repurposing: Primary screen for RD cells (AID 1347104); note: nearly all actives have a fitted effect of over 55% in size
Outline: as §1

[9] = qHTS of pediatric cancer cell lines to identify multiple opportunities for drug repurposing: Primary screen for MG 63 (6-TG R) cells (AID 1347105); note: nearly all actives have a fitted effect of over 50% in size
Outline: as §1

[10] = qHTS of pediatric cancer cell lines to identify multiple opportunities for drug repurposing: Primary screen for control Hh wild type fibroblast cells (AID 1347106);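 note: series mostly up to about 46 µM; a drop in luminescence marks cytotoxicity and a rise apparent proliferation; nearly all actives have a fitted effect of over 55% in size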
Outline: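 Cells (500-1,000/well) in growth media were settled 5 h at 37 degrees C, then given compounds for 48 h. Viability was read as CellTiter-Glo luminescence. Primary runs used MIPE at 11 points (0.78 nM-46 µM) and NPC at 8 points (0.59 nM-46 µM); follow-ups used 11 points.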

[11] = qHTS of pediatric cancer cell lines to identify multiple opportunities for drug repurposing: Primary screen for Rh30 cells (AID 1347107); note: series mostly up to about 46 µM; nearly all actives have a fitted effect of over 75% in size
Outline: as §2

[12] = qHTS of pediatric cancer cell lines to identify multiple opportunities for drug repurposing: Primary screen for Rh41 cells (AID 1347108);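 note: series mostly up to about 46 µM; luminescence drop marks cytotoxic hits; nearly all actives have a fitted effect of over 70% in size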
Outline: as §1

[13] = qHTS of pediatric cancer cell lines to identify multiple opportunities for drug repurposing: Primary screen for SK-N-SH cells (AID 1347098); note: nearly all actives have a fitted effect of over 65% in size; note: potency is the fitted concentration of half-maximal effect
Outline: as §3

[14] = qHTS of pediatric cancer cell lines to identify multiple opportunities for drug repurposing: Primary screen for NB1643 cells (AID 1347099); note: nearly all actives have a fitted effect of over 50% in size
Outline: as §1

Measured: Potency

CCCCCCCC/C=C/C(=O)O
inactive: [1] | [2] | [3] | [4] | [5] | [6] | [7] | [8] | [9] | [10] | [11] | [12]

CC(C)(C)c1nnc(NS(=O)(=O)c2ccc(N)cc2)s1
inactive: [1] | [2] | [13] | [14] | [4] | [5] | [6] | [7] | [8] | [9] | [10] | [11] | [12]

c1ccc2sc(SN3CCOCC3)nc2c1
inactive: [1] | [2] | [3] | [13] | [14] | [4] | [5] | [6] | [7] | [8] | [9] | [10] | [11] | [12]

Cc1ccc(C(=O)c2ccc(CC(=O)O)n2C)cc1
inactive: [1] | [2] | [3] | [13] | [14] | [4] | [5] | [6] | [7] | [8] | [9] | [10] | [11] | [12]

O=C1CN(/N=C/c2ccc([N+](=O)[O-])o2)C(=O)N1
inactive: [1] | [2] | [3] | [13] | [14] | [4] | [6] | [7] | [8] | [10] | [11]

CC(C(=O)O)c1ccc2c(c1)[nH]c1ccc(Cl)cc12 (stereo not drawn)
inactive: [1] | [2] | [3] | [14] | [4] | [5] | [6] | [7] | [8] | [9] | [10] | [11] | [12]

CC(C)OC(=O)c1cc(C(=O)OC(C)C)cc([N+](=O)[O-])c1
inactive: [1] | [2] | [3] | [13] | [14] | [4] | [6] | [7] | [8] | [9] | [10] | [11] | [12]

O=c1[nH]c2ccccc2n1CCCN1CCN(C(c2ccccc2)c2ccccc2)CC1
active: [13] 24.4 µM | [7] 15.5 µM
inactive: [1] | [2] | [14] | [9] | [10] | [11]

CC(C(=O)O)c1ccc(C(=O)c2cccs2)cc1 (stereo not drawn)
inactive: [1] | [2] | [13] | [14] | [4] | [5] | [6] | [7] | [8] | [9] | [10] | [11] | [12]

CCCCCCCCCCCCCCCC(=O)OC(C)C
inactive: [1] | [2] | [3] | [13] | [14] | [4] | [5] | [6] | [7] | [8] | [9] | [10] | [11] | [12]

CC(C(=O)O)c1ccc(C(=O)c2ccccc2)s1 (stereo not drawn)
inactive: [1] | [2] | [3] | [13] | [14] | [4] | [5] | [6] | [7] | [8] | [10] | [11] | [12]

— PubChem BioAssay (NCATS)
